In PubChem BioAssay (NCATS):
Results filed as inconclusive are left out. Active and inactive are the calls of the source. Unless noted, calls come from the whole dose curve; as a rule, active = well fitted curve in either direction with a large enough effect (not every such curve was filed as active); inconclusive = small, poorly fitted or top-dose-only effect, or another doubt; inactive = flat fitted curve, though single readings scatter.

Experiments:
[1] = molecular target: Lysosomal acid glucosylceramidase (Homo sapiens) (UniProt P04062); assay: Glucocerebrosidase-p2 (AID 348; in the data active = potency below about 10 µM; note: potency is the fitted concentration of half-maximal effect); settings: purified GBA, blue fluorogenic substrate, 40 min
Summary of the method: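 Normal human glucocerebrosidase (0.2 nM) with blue fluorogenic substrate (80 uM final) in citrate/phosphate pH 5.9 with 10mM sodium taurocholate, 0.01% tween-20; 40 min RT, NaOH/glycine stop; fluorescence Ex 365/Em 440; AC50 from a titration from 0.6 nM upwards.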

[2] = AP1 Signaling Pathway (AID 357); settings: ME-180 AP-1-bla reporter, EGF-induced, beta-lactamase ratio, 5 h; at 7.69 µM (top of the series) unless noted;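 note: ME-180 reporter cells stimulated with EGF at its EC50 level; % is set by controls: 0 for no effect and ±100 for the full control effect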
Summary of the method: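 A ratiometric CCF4 readout (405 nm excitation; 460 and 530 nm emission) quantified AP-1-driven beta-lactamase in ME-180 cells after 5 h with compound and EC50 EGF; AC50 values were derived for activators and inhibitors.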

[3] = molecular target: Cytochrome P450 1A2 (Homo sapiens) (UniProt P05177); assay: p450-cyp1a2 (AID 410; calls by dose curve; note: potency is the fitted concentration of half-maximal effect;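 for activity change, negative = inhibition: -100% = full effect of reference inhibitor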); settings: recombinant CYP1A2, luciferin-ME demethylation, luminescence; series mostly up to 11.4 µM
Summary of the method: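 Read-out is luminescence from luciferin produced by CYP1A2 demethylation of Luciferin-ME (100uM, at Km). Detection reagent stopped the 60 min NADPH-dependent reaction; signals were normalized to 57 uM furafylline.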

[4] = NFAT Signaling Pathway (AID 444); settings: Jurkat NFAT-bla M1, carbachol, beta-lactamase ratio, 5 h; at 7.69 µM (top of the series) unless noted;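 note: carbachol stimulus at about its EC50 of 1 µM final; % is set by controls: 0 for no effect and ±100 for the full control effect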
Summary of the method: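 Read-out: CCF4 FRET ratio (460 nm/530 nm) after 1 h RT dye loading, used for %activity and AC50 from titration series. Cells: Jurkat NFAT-β-lactamase/M1 line, treated with compound plus 1 uM carbachol for 5 h, 37 °C.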

[5] = molecular target: Mitogen-activated protein kinase 10 (Mus musculus) (UniProt Q61831); assay: JNK3 AlphaScreen Assay (AID 530); settings: JNK3 lysate, c-Jun phosphorylation; series mostly up to 11.4 µM;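 note: kinase came from lysate of stimulated human HepG2 cells; signal reports phosphorylation of biotinylated GST-cJun 1-79 at Ser73 with 10 µM ATP; % is set by controls: 0 for no effect and ±100 for the full control effect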
Summary of the method: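 Kinase buffer: 20 mM Tris-HCl pH 7.6, 10 mM MgCl2, 1 mM DTT, 0.1 mM Na3VO4, 0.01% Tween-20; ATP 10 uM. Substrate biotin-GST-cJun(1-79), enzyme from activated HepG2 lysates. Detection by Ser73 phospho-antibody AlphaScreen.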

[6] = molecular target: 3',5'-cyclic-AMP phosphodiesterase 4B (Homo sapiens) (UniProt Q07343); assay: qHTS Assay for Inhibitors of PDE-IV (AID 607; active = well fitted activation curve with a large enough effect in the main read-out, with a control signal flat, not every such curve was filed as active; note: % of control where 0% means no effect); settings: HEK293 ACTOne CNG channel cells, membrane potential fluorescence; series mostly up to 22.9 µM
Summary of the method: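 Live HEK293 cells with a modified cyclic nucleotide-gated (CNG) channel report intracellular cAMP via membrane-potential dye fluorescence (ex 535/em 590 nm). Endogenous PDE-IV was targeted. Compounds were tested at up to 22.9 uM final; RO 20-1724 100 uM served as control.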

[7] = qHTS Assay for Identification of Small Molecule Agonists for Hypoxia Response Element Signaling Pathway (AID 914; active = well fitted activation curve with a large enough effect in the signal ratio, with a control signal flat, not every such curve was filed as active; the % refers to the signal ratio; note: % of control where 0% means no effect); settings: ME-180 HRE-bla reporter, beta-lactamase ratio, CoCl2, 17 h; activation: stronger effect = higher value
Summary of the method: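 Reporter activity (beta-lactamase, CCF4 460nm/530nm ratio) in HRE-bla ME-180 cells is recorded after 17 h compound exposure with EC50 CoCl2 at 37 degrees Celsius. AC50 values come from titration data.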

[8] = molecular target: ATP-dependent 6-phosphofructokinase (Trypanosoma brucei brucei) (UniProt O15648); assay: qHTS Assay to Find Inhibitors of T. brucei phosphofructokinase: hit validation (AID 492961; active = well fitted curve in the direction sought with a large enough effect; an effect the other way counts as inactive or inconclusive;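 note: luminescence reports ADP formed as PFK phosphorylates fructose-6-phosphate with ATP; % is set by controls: 0 for no effect and ±100 for the full control effect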); settings: T. brucei PFK, ADP-Glo luminescence; series mostly up to 51.4 µM
Summary of the method: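 In this biochemical qHTS validation, titrated compounds were tested against 1.25 nM PFK with 0.1 mM ATP and 0.5 mM F6P. Percent activity came from controls lacking or containing enzyme.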

[9] = qHTS profiling for inhibitors of Plasmodium falciparum proliferation (AID 504749; active = well fitted curve in the direction sought with a large enough effect; an effect the other way counts as inactive or inconclusive;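 note: 0% = DMSO vehicle and full inhibition = artemisinin control; nearly all actives have a fitted effect of over 60% in size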); settings: P. falciparum in erythrocytes, SYBR Green DNA, 72 h, at 28.7 µM (top of the series)
Summary of the method: (§1)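 In a 72 h erythrocytic culture (37 C, humidified, 5% CO2) at 2.5% hematocrit and 0.3% starting parasitemia, compounds were tested; SYBR Green I in detergent lysis buffer stained parasite DNA overnight.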

CP203 = assay: as above; settings: P. falciparum in erythrocytes, SYBR Green DNA, 72 h; series mostly up to 28.7 µM
Summary of the method: as §1

DFO2036 = assay: as above; settings: P. falciparum in erythrocytes, SYBR Green DNA, 72 h; series mostly up to 28.7 µM
Summary of the method: as §1

W2 = assay: as above; settings: P. falciparum in erythrocytes, SYBR Green DNA, 72 h; series mostly up to 28.7 µM
Summary of the method: as §1

[10] = Stat Signaling Pathway (AID 446); settings: ME-180 (cervical carcinoma) SIE beta-lactamase reporter, IL-6 stimulated, 5 h; at 7.69 µM (top of the series) unless noted
Summary of the method: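 Overnight-plated ME-180 cells bearing a STAT Inducible Element beta-lactamase reporter; 5 h co-exposure to compound and 40 pM IL-6; values normalized to 300 pM IL-6 and 125 nM JAK inhibitor controls.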

[11] = molecular target: Glucocorticoid receptor (Homo sapiens) (UniProt P04150); assay: GR-GFP Redistribution (AID 450;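 active = compounds whose dose series gives a full or clear partial fitted curve of increased nuclear translocation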; note: potency is the fitted concentration of half-maximal effect); settings: U2OS GR-GFP nuclear translocation, laser cytometry, 2 h
[12] = molecular target: Glucocorticoid receptor (Homo sapiens) (UniProt P04150); assay: GR-EFC Redistribution (AID 451; calls by dose curve; note: potency is the fitted concentration of half-maximal effect); settings: CHO-K1 GR-EFC translocation, beta-gal luminescence, 2 h
Summary of the method: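 Translocation of GR-ED fusion to nuclear EA restores b-gal, read by luminescence after 1 h room-temperature detection. Engineered CHO-K1 biosensor cells, 1,000/well, exposed 2 h at 37 C to titrations up to 46 uM final.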

[13] = molecular target: Cytochrome P450 3A4 (Homo sapiens) (UniProt P08684); assay: qHTS Assay for Activators of Cytochrome P450 3A4 (AID 885; active = well fitted curve in the direction sought with a large enough effect; an effect the other way counts as inactive or inconclusive; note: nearly all actives have a fitted effect of over 65% in size); settings: recombinant CYP3A4, Luciferin-PPXE luminescence, 60 min; series mostly up to 11.4 µM
Summary of the method: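 Using 20nM recombinant human CYP3A4 in potassium phosphate (200mM), substrate Luciferin-PPXE at 25uM, luminescent luciferin detection followed a 60-min RT NADPH reaction; data scaled to 57 uM ketoconazole.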

[14] = molecular target: Cytochrome P450 2C9 (Homo sapiens) (UniProt P11712); assay: qHTS Assay for Inhibitors and Substrates of Cytochrome P450 2C9 (AID 883; active = well fitted curve in the direction sought with a large enough effect; an effect the other way counts as inactive or inconclusive; note: potency is the fitted concentration of half-maximal effect; nearly all actives have a fitted effect of over 60% in size); settings: recombinant CYP2C9, luciferin-H luminescence, 60 min; series mostly up to 11.4 µM
Summary of the method: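 Inhibition of CYP2C9 is scored as loss of luminescence, with 57uM sulphaphenazole defining 100% inhibition. Substrate Luciferin-H is used at 100uM, equal to its KM; enzyme at 10nM in 25mM KPO4, 60 min at 37C with NADPH regeneration.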

[15] = molecular target: Cytochrome P450 2C19 (Homo sapiens) (UniProt P33261); assay: qHTS Assay for Inhibitors and Substrates of Cytochrome P450 2C19 (AID 899; active = well fitted curve in the direction sought with a large enough effect; an effect the other way counts as inactive or inconclusive; note: nearly all actives have a fitted effect of over 60% in size; note: potency is the fitted concentration of half-maximal effect); settings: recombinant CYP2C19, luciferin-H EGE luminescence; series mostly up to 11.4 µM
Summary of the method: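 5nM enzyme + 10uM Luciferin-H EGE (=KM), 50mM KPO4; cpd pin-transferred, 10 min 37C; NADPH regen, 60 min 37C; stopped w/ luciferin detection reagent, 20 min; luminescence. Normalized to 57uM ketoconazole (AC100).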

[16] = molecular target: Cytochrome P450 2D6 (Homo sapiens) (UniProt P10635); assay: qHTS Assay for Inhibitors and Substrates of Cytochrome P450 2D6 (AID 891; active = well fitted curve in the direction sought with a large enough effect; an effect the other way counts as inactive or inconclusive; note: potency is the fitted concentration of half-maximal effect; nearly all actives have a fitted effect of over 60% in size); settings: recombinant CYP2D6, luciferin-ME EGE luminescence; series mostly up to 11.4 µM
Summary of the method: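 Luminescent read-out of luciferin formed by 5 nM human CYP2D6 demethylating 30 uM Luciferin-ME EGE (Km level) over 60 min at room temperature after NADPH regeneration addition. Data normalized to full inhibition by 1.43 uM quinidine.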

Chain of Lysosomal acid glucosylceramidase (Homo sapiens) (P04062 whole entry, looked up): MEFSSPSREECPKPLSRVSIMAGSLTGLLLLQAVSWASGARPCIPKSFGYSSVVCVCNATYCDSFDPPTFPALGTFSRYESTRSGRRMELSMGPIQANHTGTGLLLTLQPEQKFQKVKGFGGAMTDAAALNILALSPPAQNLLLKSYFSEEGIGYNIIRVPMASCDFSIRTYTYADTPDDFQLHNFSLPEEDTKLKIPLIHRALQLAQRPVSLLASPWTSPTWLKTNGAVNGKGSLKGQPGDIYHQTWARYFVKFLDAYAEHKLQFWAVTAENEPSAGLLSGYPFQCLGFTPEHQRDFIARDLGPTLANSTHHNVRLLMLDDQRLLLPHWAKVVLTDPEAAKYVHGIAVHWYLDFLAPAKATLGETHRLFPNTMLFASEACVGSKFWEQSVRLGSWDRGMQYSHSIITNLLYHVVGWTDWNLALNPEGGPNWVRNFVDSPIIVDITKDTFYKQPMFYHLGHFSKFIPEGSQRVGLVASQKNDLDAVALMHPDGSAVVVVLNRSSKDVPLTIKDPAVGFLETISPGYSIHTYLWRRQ
Chain of Cytochrome P450 1A2 (Homo sapiens) (P05177 whole entry, looked up): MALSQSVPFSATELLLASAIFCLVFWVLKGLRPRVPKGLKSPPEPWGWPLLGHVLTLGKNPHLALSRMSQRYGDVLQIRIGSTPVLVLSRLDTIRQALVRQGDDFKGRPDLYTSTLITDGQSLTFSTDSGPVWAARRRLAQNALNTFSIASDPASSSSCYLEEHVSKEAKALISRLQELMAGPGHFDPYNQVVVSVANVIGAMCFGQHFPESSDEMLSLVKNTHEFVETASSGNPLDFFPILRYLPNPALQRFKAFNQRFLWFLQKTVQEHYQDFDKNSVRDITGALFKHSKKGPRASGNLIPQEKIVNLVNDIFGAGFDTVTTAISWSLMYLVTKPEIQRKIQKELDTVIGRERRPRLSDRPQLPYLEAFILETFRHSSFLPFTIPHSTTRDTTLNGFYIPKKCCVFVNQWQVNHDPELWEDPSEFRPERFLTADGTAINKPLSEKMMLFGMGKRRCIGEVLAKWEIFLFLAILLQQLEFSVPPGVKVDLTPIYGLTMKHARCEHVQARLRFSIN
Chain of Glucocorticoid receptor (Homo sapiens) (P04150 whole entry, looked up, the tested form may be a part): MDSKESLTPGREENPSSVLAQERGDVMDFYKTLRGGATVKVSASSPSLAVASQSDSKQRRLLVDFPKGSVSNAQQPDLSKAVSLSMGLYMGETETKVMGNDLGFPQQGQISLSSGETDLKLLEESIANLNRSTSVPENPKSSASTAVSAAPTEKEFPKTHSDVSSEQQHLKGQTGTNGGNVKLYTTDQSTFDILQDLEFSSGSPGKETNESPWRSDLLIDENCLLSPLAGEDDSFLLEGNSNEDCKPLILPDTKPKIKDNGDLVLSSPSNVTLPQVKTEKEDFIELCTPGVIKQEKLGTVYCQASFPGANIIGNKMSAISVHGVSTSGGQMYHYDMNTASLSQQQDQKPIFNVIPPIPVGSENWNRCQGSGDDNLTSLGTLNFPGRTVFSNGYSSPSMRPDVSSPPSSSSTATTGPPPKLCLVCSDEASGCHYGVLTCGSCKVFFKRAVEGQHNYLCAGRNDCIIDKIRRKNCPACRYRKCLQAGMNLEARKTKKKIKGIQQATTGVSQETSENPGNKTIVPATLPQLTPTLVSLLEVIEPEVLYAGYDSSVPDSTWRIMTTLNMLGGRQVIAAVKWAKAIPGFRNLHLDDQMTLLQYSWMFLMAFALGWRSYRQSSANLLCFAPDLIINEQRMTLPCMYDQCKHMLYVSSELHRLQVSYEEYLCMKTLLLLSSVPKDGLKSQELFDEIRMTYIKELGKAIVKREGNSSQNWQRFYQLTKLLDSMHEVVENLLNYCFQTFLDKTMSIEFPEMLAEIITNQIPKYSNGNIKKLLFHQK
Chain of 3',5'-cyclic-AMP phosphodiesterase 4B (Homo sapiens) (Q07343 whole entry, looked up): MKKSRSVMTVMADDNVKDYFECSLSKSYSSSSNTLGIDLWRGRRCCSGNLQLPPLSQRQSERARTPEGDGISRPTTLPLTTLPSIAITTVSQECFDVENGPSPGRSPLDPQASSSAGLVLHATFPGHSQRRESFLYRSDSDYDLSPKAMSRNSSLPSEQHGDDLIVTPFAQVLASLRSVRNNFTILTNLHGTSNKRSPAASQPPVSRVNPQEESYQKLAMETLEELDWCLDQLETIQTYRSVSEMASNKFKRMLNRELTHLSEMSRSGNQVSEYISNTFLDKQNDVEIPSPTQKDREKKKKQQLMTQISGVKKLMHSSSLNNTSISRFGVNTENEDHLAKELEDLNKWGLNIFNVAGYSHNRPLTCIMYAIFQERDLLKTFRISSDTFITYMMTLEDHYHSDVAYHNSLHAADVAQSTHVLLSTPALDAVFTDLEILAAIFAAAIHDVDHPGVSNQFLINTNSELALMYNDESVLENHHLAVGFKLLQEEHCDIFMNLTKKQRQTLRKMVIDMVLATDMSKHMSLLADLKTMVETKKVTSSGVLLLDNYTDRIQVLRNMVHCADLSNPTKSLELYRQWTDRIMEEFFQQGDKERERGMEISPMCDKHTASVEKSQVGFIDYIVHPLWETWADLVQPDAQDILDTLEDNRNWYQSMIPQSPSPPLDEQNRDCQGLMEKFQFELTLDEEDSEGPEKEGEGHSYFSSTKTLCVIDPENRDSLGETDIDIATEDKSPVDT
Chain of Cytochrome P450 3A4 (Homo sapiens) (P08684 whole entry, looked up): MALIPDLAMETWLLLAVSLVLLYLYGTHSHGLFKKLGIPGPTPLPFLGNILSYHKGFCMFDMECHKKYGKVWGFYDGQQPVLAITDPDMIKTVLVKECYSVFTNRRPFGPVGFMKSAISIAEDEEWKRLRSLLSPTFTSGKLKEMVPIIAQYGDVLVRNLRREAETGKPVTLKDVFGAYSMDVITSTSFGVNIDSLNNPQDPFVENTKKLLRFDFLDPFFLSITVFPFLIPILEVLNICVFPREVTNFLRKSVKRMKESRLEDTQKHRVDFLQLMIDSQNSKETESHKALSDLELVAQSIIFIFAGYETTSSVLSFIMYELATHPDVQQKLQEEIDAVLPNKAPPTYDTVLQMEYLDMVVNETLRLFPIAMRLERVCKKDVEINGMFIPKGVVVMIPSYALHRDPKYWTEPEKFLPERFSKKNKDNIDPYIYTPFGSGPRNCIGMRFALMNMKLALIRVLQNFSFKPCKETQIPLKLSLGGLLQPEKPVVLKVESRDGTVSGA
Chain of Cytochrome P450 2C19 (Homo sapiens) (P33261 whole entry, looked up): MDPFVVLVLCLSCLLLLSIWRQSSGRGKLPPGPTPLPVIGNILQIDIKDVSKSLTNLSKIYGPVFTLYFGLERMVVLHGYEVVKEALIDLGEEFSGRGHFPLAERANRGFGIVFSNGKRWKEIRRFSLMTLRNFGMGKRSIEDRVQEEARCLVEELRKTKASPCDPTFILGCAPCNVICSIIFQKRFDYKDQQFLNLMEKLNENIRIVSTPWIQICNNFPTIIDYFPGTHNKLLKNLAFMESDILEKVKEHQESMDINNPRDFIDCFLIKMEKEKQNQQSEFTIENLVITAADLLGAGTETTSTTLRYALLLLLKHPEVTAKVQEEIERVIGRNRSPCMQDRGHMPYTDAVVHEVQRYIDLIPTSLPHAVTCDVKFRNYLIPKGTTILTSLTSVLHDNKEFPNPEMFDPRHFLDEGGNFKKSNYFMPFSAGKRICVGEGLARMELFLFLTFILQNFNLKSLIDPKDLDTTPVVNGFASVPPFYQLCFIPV
Chain of Cytochrome P450 2D6 (Homo sapiens) (P10635 whole entry, looked up): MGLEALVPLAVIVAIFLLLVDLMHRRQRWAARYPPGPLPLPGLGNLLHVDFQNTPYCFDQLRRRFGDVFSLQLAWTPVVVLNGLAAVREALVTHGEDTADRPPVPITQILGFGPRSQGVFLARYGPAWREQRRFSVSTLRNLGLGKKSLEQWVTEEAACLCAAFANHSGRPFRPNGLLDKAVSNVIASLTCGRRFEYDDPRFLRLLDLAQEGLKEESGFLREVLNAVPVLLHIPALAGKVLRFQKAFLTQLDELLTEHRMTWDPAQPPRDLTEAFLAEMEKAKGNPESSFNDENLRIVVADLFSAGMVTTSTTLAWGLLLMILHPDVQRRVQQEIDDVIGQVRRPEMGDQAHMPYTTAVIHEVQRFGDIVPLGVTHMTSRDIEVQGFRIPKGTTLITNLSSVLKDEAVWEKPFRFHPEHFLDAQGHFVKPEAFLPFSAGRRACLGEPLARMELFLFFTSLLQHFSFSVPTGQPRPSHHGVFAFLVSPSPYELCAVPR
Chain of ATP-dependent 6-phosphofructokinase (Trypanosoma brucei brucei) (O15648 whole entry, looked up): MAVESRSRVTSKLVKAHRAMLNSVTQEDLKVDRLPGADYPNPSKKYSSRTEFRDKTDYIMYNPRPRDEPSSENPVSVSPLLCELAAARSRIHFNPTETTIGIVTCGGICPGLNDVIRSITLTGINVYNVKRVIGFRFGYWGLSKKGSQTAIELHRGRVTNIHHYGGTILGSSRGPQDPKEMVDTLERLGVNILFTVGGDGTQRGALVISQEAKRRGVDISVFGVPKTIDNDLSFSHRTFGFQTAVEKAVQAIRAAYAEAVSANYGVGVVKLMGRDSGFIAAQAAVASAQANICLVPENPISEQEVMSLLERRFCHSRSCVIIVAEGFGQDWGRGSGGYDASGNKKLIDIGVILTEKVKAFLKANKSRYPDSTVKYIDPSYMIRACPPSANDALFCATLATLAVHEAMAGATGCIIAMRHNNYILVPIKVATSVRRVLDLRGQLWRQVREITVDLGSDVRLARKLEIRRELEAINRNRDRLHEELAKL

CC1(C)[C@@H]2CC[C@]1(C)[C@@H](OC(=O)CSC#N)C2
inactive: Potency [1] > 11.4 µM | activity change, negative = inhibition [2] -4% | activity change, negative = inhibition [3] -18.3% [at 2.29 µM] | activity change, negative = inhibition [4] 18.3% | Potency [5] | Potency [6] | activation [7] -0.299% | outcome [8] | activity, negative = inhibition ([9]; parasite line A) -6.1% | activity, negative = inhibition ([9]; parasite line B) -5.42% | Potency (CP203) | Potency (DFO2036) | Potency (W2)

C[N+]1(CCCC[N+]2(C)CCCCCCC2)CCCCCCC1
inactive: Potency [1] > 11.4 µM | activity change, negative = inhibition [2] 0.612% | activity change, negative = inhibition [3] -10.4% [at 2.29 µM] | activity, negative = inhibition [10] -6.69% | Potency [11] > 46 µM | Potency [12] > 9.22 µM | Potency [5] | Potency [6]

Cc1nc2cnc(N3CCNCC3)nc2n(-c2ccccc2)c1=O
active: Potency [3] 10 µM
inactive: Potency [1] > 11.4 µM | activity change, negative = inhibition [2] -4.43% | activity change, negative = inhibition [4] 1.83% | Potency [11] > 9.22 µM | Potency [12] > 46 µM | Potency [5] | Potency [6] | Potency [13]

O=C(O)C[n+]1ccccc1
inactive: Potency [1] > 11.4 µM | activity change, negative = inhibition [2] -3.27% | Potency [3] | activity change, negative = inhibition [4] -24% | Potency [5] | Potency [6]

CC1=c2c(oc3cc(O)c(Nc4c(C)cc(O)cc4O)c(C)c23)=CC(=O)C1=Nc1c(C)cc(O)cc1O
inactive: Potency [1] > 11.4 µM | activity change, negative = inhibition [2] -6.5% | activity change, negative = inhibition [4] -22.3% | Potency [11] > 46 µM | Potency [12] > 9.22 µM | Potency [6]
active: Potency [3] 3.16 µM | Potency [14] 3.16 µM | Potency [15] 3.16 µM

C[N+](C)(C)c1ncnc2c1ncn2[C@@H]1CCCCO1
inactive: Potency [1] > 11.4 µM | activity change, negative = inhibition [2] 10.7% | activity change, negative = inhibition [3] 2.3% [at 2.29 µM] | activity change, negative = inhibition [4] 5.08% | Potency [11] > 46 µM | Potency [12] > 9.22 µM | Potency [5] | Potency [6] | Potency [15]

COCCn1c(=O)c(-c2ccccc2)nc2cnc(Nc3ccccc3)nc21
active: Potency [3] 5.01 µM
inactive: Potency [1] > 11.4 µM | activity change, negative = inhibition [2] -24.1% | activity change, negative = inhibition [4] 10.4% | Potency [11] > 9.22 µM | Potency [12] > 46 µM | Potency [5] | Potency [13]

O=c1c2ccccc2sc2c(CO)ccc(NCCN3CCCCC3)c12
inactive: Potency [1] > 11.4 µM | activity change, negative = inhibition [2] -1.51% | activity change, negative = inhibition [4] 27.4% | Potency [11] > 46 µM | Potency [12] > 9.22 µM | Potency [5] | Potency [6] | Potency [13]
active: Potency [3] 1.58 µM | Potency [16] 1.26 µM
